TRHR ag = TRH receptor (human) agonism | P34981 | TRHR cells, calcium flux fluo-8, FDSS agonist mode | activation, % at 2 µM | actives 0.18% (n = 360,000) | AID 493084; further: 0% is about no effect
Target sequence (P34981 whole entry, looked up): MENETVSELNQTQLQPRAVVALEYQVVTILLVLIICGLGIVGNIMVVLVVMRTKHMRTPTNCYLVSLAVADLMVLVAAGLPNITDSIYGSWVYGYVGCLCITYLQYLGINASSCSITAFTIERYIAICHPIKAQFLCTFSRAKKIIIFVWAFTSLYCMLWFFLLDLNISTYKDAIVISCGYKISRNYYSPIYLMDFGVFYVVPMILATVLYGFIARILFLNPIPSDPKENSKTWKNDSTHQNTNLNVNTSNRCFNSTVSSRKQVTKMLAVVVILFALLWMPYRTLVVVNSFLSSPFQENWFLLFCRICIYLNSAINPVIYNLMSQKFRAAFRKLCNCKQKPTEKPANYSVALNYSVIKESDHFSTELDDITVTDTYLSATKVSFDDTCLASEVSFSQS
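In this calcium-flux screen, cells bearing human TRHR are dye-loaded with fluo-8, baselined for 10 cycles, then exposed to library compounds; positive kinetic calcium responses during the agonist phase mark hits, with TRH as control.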
D1 antagonist = antagonists of human D1 dopamine receptor; activity change, negative = inhibition, % at 10 µM; P21728; HEK293 TREx D1 cells, calcium flux, dopamine EC80; stronger effect = lower value; actives 3.2% (n = 360,000); in the data active means activity change below about -30%; further: on the % scale 0 is the no-effect control and ±100 the full control effect
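Allosteric or orthosteric antagonism assessed as attenuation of the calcium response to EC80 dopamine, added 180 s after compound, in induced HEK293 Trex D1 cells loaded with no-wash calcium dye.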
D1 PAM = human D1 dopamine receptor positive modulation | P21728 | HEK293 TREx D1 cells, calcium flux, dopamine EC20 potentiation | potentiation, % at 10 µM | actives 0.036% (n = 360,000); in the data active means potentiation above about 30%; further: 0% is about no effect
TRHR enhancer = TRH receptor (human) allosteric enhancement; actives 0.66% (n = 360,000); enhancement, % at 2 µM; TRHR cells, fluo-8 calcium fluorescence, EC20 TRH enhancement; AID 493056; P34981; in the data active means enhancement above about 30%; further: 0% is about no effect
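TRHR-expressing cells loaded with fluo-8 calcium dye were read kinetically (ex 480/em 530) during compound addition, then stimulated with an EC20 of TRH (10 nM final). Enhancement of the Gq-mediated intracellular calcium response was scored.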
D1 agonist = agonists of human D1 dopamine receptor; P21728; HEK293 T-REx D1 cells, calcium flux, agonist mode; activation, % at 2 µM; actives 1% (n = 360,000); AID 504660; further: 0% is about no effect
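Inducible HEK293 T-REx D1 cells, force-coupled to calcium signalling, were plated at 4000 cells/well with tetracycline and held overnight at 30 C. After no-wash calcium dye loading, compound-evoked calcium rise over 180 s flagged agonists.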
* marks the source's active call; other numbers are inactive results; / = no result shown; ! = not confirmed by another sample. Most compounds without a hit are left out; they make up all but 4.6% or so of the library. Unless noted, no stated cut-off is given here; in the data, active means activation above about 30%; inactive means the rest.

SMILES	TRHR ag	D1 antagonist	D1 PAM	TRHR enhancer	D1 agonist
CN(C)C(=N)c1n[nH]nc1SCc1ccc(Cl)c(Cl)c1	1	-36*	-3	-7	0
Cc1ccccc1NC(=O)Cn1c(CCC(=O)O)ccc1-c1cccs1	0	-42*	-6	3	4
CCC1CN(C(=O)N2CCC(C(=O)NCCN(CC)CC)CC2)c2ccccc2O1 (stereo unspecified)	-1	8	2	1	0
CC(C)NC(=S)NC(=O)/C=C/c1ccc(F)cc1	1	-81*	-12	1	2
Cc1[nH]n(-c2ccccc2)c(=O)c1C=NC1CCCCCC1	0	2	1	0	3
Cc1nn2c(C)c(C(=O)NCC(C)c3ccccc3)cnc2c1-c1ccccc1 (stereo unspecified)	0	3	1	35*	1
Cc1ccc(NC(=O)CCN2C(=O)c3cccc4cccc(c34)C2=O)cc1	0	-33*	-8	16	0
O=C(COc1ccc([N+](=O)[O-])cc1)N1CCC(c2nc3ccccc3s2)CC1	0	-82*	-1	-3	7
O=C(Oc1cc(=O)oc2ccccc12)c1ccccc1	0	-16	2	2	0
CCc1cc2c(SCc3ccc(C(=O)OC)o3)ncnc2s1	0	-32*	-2	-2	2
CCOC(=O)c1[nH]c(C)c(C(=O)OCC(=O)NCc2ccc(OC)cc2)c1C	-1	-25	1	-2	1
O=C(c1cccs1)N1CCc2ccccc21	-2	-6	0	-1	5
Cn1c(=O)[nH]c(=O)c2c1[nH]c(=S)n2Cc1ccc(Cl)cc1	0	-6	-2	24	3
CCOC(=O)N1CCC(N2Cc3cccc(C(=O)Nc4ccc(CC)cc4)c3C2=O)CC1	1	-3	-1	3	1
C=CCOC(=O)C1=C(C)NC(=O)NC1/C=C/c1ccccc1 (stereo unspecified)	0	-31*	-4	4	1
CCCOc1ccc(S(=O)(=O)NCc2ccc(OC)cc2)cc1	1	-44*	-3	1	17
O=C(CCN1CCN(c2ccccc2)CC1)Nc1ccc(OCc2ccccc2)cc1	0	1	-7	4	1
COc1ccccc1NC(=O)C/C(C)=N/NC(=O)c1ccccn1	1	-38*	-2	-7	0
CN(C)Cc1c(O)ccc2cc(-c3nc4ccccc4n3C)c(=O)oc12	23	3	-3	40*	22
CCN(CC)c1ccc(C(=O)Nc2ccc3nc(N(CC)CC)cc(C)c3c2)cc1	0	-3	-1	3	-1
CC1CN(C(=O)N2CCC(C(=O)N3CCN(c4ccccc4)CC3)CC2)c2cc(Cl)ccc2O1 (stereo unspecified)	-1	-17	-4	-3	-1
O=C(Cc1ccccc1)Nc1ccccc1C(=O)N1CCCCC1	0	6	-2	-4	1
C=CCNC(=O)CSc1nnc(-c2ccc(S(=O)(=O)N3CCCC3)cc2)n1C	-1	-5	/	-3	6
COc1ccc(CNC(=O)C(Cc2ccccc2)NS(=O)(=O)c2ccc3c(c2)CCN3C(C)=O)cc1 (stereo unspecified)	-1	10	0	9	2
CN(C)c1ccc(/C=C2\SC(N3CCCCC3)=NC2=O)cc1	12	-17	29	0	37*
SMILES	TRHR ag	D1 antagonist	D1 PAM	TRHR enhancer	D1 agonist
COc1ccc(CNC(=O)CCC(=O)N2CCSc3ccccc32)cc1	0	11	-4	0	3
COc1ccc(C(C(=O)Nc2ccc(C(C)C)cc2)N(C)C(=O)Cc2cccs2)cc1 (stereo unspecified)	0	0	5	4	25
Cc1ccc(C)c(Cn2nnc(C(=O)NCc3ccccc3)c2N)c1	0	-6	-1	21	41*
NC(=O)c1c(NC(=O)c2c(F)cccc2F)sc2c1CCN(Cc1ccccc1)C2	49*	12	-1	6	155*
CC(C)[C@H]1C(=O)Nc2ccccc2N1C(=O)N[C@@H](Cc1ccccc1)C(=O)N[C@@H](Cc1ccccc1)C(=O)O	0	-31*	0	3	0
COC(=O)c1cc2occc2n1CC(=O)Nc1cccc(SC)c1	0	-18	2	4	4
COc1cc(C(=O)Nc2cnc(NC(=O)C(C)C)cc2C)cc(OC)c1OC	0	-47*	-9	0	1
COc1ccc(Cn2cc(S(=O)(=O)c3ccc(Cl)cc3)c(=O)c3cc4c(cc32)OCO4)cc1	0	-42*	0	17	0
COc1ccc(N2CCN(C(=O)C3CCCN(S(=O)(=O)c4ccc5c(c4)oc(=O)n5C)C3)CC2)cc1 (stereo unspecified)	1	-45*!	-4	-4	3
Cc1cc(C)cc(NC(=O)C2CCN(S(=O)(=O)c3c(C)n[nH]c3C)CC2)c1	0	-77*	-18	-6	0
CCc1cc2c(=O)[nH]c(Cc3ccccc3)nc2s1	0	-3	-1	-2	2
CC(C)(C)c1ccc(OCCOCCn2c(-c3ccc(Cl)cc3)nc3ccccc3c2=O)cc1	-1	-20	0	10	0
COC(=O)c1ccc(C(=O)OC)c(NC(=O)CSCc2ccc(Br)cc2)c1	1	-42*	-3	7	33*
CCN(CC)C1=NS(=O)(=O)c2cc([N+](=O)[O-])ccc21	0	15	-2	34*	-1
CN(Cc1cc(-c2ccccc2)on1)C(=O)c1cc(COc2c(F)cccc2F)on1	0	1	-2	34*	12
O=C(CN1CCN(Cc2ccccc2Cl)C1=O)NCCc1ccc(Cl)cc1	-1	-33*	-1	-8	3
COc1ccc(-c2nnc(SCC(=O)Nc3cccc(C(F)(F)F)c3)s2)cc1	0	8	2	-4	4
CCn1cc(C(=O)OCC(=O)Nc2cc(Cl)ccc2C)c(=O)c2ccc(C)nc21	-1	-1	1	13	-2
Cc1ccc(C)c(N2CCN(S(=O)(=O)c3ccc(F)c(C(=O)Nc4ccc(Cl)cc4Cl)c3)CC2)c1	0	-6	1	-1	-3
CCOC(=O)/C(=C/c1ccc(N2CCC(c3ccccc3)=N2)cc1)C(C)=O	46*	-23	-6	-1	105*
O=C(Cc1ccc(Br)cc1)Nc1cccc(-c2cn3c(n2)SCC3)c1	0	-41*	-13	-4	10
COc1c(C)cc(Br)cc1C(=O)Nc1ccc(S(N)(=O)=O)cc1	-1	-61*	-6	-2	1
COCCNC(=S)N1CCCN(c2nc3cc(C)ccc3cc2C#N)CC1	0	-21	-3	0	4
NS(=O)(=O)c1ccc(NC(=O)/C=C/c2cccc(Cl)c2)cc1	0	-9	-2	15	1
Cc1cccc(N(CC(=O)NC2CCCC2)C(=O)CCC(=O)Nc2nc(C)cs2)c1	1	25	-2	3	7
Cc1cc(C)c(NC(=O)C2CCN(c3nc4ccccc4n4cccc34)CC2)c(C)c1	0	6	-1	3	18
O=C(Nc1nnc(-c2cccs2)o1)c1cccc(C(F)(F)F)c1	-1	-50*	/	7	26
